Data on 8 molecules can be found in PubChem BioAssay (NCI).

About 83,000 compounds went through this panel and 20% of them were active in at least one assay; those are over-represented in the sample as a whole.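 The endpoint reported here, percent growth, reads 100 for growth as untreated, 0 for no net growth and -100 for all cells dead.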 Values without a mark were called inactive. The source made the active and inactive calls. The calls were made as follows: active = growth percent below 10; inactive = the rest.

Common to all, as to test: NCI-60 one-dose screen, 48 h (100 = growth as untreated, 0 = no growth, -100 = all killed)
Common to all, as to conditions: 10 µM unless noted

Experiment [1] has as its system HCT-15 colon.
Experiment [2] has as its system HT29 colon.
Experiment [3] relates to SNB-75 CNS.
Experiment [4] concerns SNB-19 CNS.
Experiment [5] relates to U251 CNS.
Experiment [6] relates to PC-3 prostate.
Experiment [7] deals with SK-MEL-5 melanoma.
The test system of experiment [8] is UACC-62 melanoma.
Experiment [9] deals with LOX IMVI melanoma.
For experiment [10], the system named is SK-MEL-28 melanoma.
For experiment [11], the system named is SK-MEL-2 melanoma.
In experiment [12] the test system is EKVX NSCLC.
Experiment [13] relates to UO-31 renal.
Experiment [14] relates to TK-10 renal.
In experiment [15] the test system is ACHN renal.
Experiment [16] concerns CAKI-1 renal.
Experiment [17] has as its system A498 renal.
Experiment [18] deals with CCRF-CEM leukemia.
Experiment [19] concerns MOLT-4 leukemia.
Experiment [20] deals with SN12C renal.

In the case of `O=C(c1ccc(O)cc1)[C@@H]1CN[C@@]2(C(=O)Nc3ccccc32)[C@H]1c1ccc(F)cc1`, the growth in experiment [1] is 94.8%; in experiment [2] it was 110%; in experiment [3] it was 103%; in experiment [4], 92.8%; in [5] it was 102%; in experiment [6], 88.8%. The growth in [7] is 101%; in experiment [8], 86%; in experiment [9] it was 110%; in [10], 105%; in experiment [11] it was 104%; in [12] it was 91.9%. The growth was 77.3% in experiment [13]; 123% in experiment [14]; 94.5% in experiment [15]; 106% in [16]; 112% in experiment [17]; 99.2% in experiment [18]. In addition, the growth in [19] is 90.5%.
In the case of `CC1(C)CC[C@]2(C(=O)N3CCOCC3)CC[C@]3(C)C(=CC[C@@H]4[C@@]5(C)C/C(=C/c6ccco6)C(=O)C(C)(C)[C@@H]5CC[C@]43C)[C@@H]2C1`, the growth in experiment [1] was 81.5%; in experiment [2], 82.7%; in experiment [3], 28.6%; in experiment [4], 100%; in [5] it was 101%; in experiment [6], 60.3%. In addition, the growth in [7] is 94.2%; in experiment [8], 80.3%; in experiment [9], 63.9%; in experiment [10], 91.6%; in [11], 103%; in [12], 63.4%. Also, the growth is 86% in experiment [20]; 49.9% in [13]; 75.8% in [14]; 81.7% in [15]; 68.7% in [17]; 52.3% in experiment [19].
Regarding `CCOC(=O)c1c(N)c(C#N)cn1-c1cc(OC)c(OC)c(OC)c1`, the growth in experiment [1] is 106%; in [2], 107%; in experiment [3] it was 92.7%; in experiment [4], 101%; in experiment [5], 114%; in experiment [6] it was 105%. In addition, the growth is 111% in experiment [7]; 101% in [8]; 97.8% in experiment [9]; 108% in experiment [10]; 129% in experiment [11]; 96% in experiment [12]. Moreover, the growth in [13] was 88.8%; in experiment [14], 99.5%; in experiment [15] it was 101%; in experiment [16] it was 91.8%; in [17], 93.7%; in experiment [18], 107%. In [19], the growth is 102%.
As for `COc1ccc(C(=O)Nc2ncc(Cc3ccccc3Cl)s2)cc1`, the growth is 9.87% (active) in [1]; -16.6% (active) in experiment [2]; 28.8% in [3]; 23.7% in experiment [4]; 14.6% in experiment [5]; 29.7% in experiment [6]. The growth in [7] is 2.6% (active); in experiment [8], 35.7%; in experiment [9], 1.15% (active); in [10] it was 64%; in [11] it was -1.02% (active); in experiment [12], 41.7%. In addition, the growth in experiment [13] was 38.1%; in [14] it was 64.3%; in [15], 32.5%; in [16] it was 36.4%; in experiment [17] it was -8.09% (active); in experiment [18], 18.7%. Further, the growth in experiment [19] was 13.8%.
Regarding `CCOC(=O)c1c(Nc2ccccc2)nn2c(-c3ccccc3)ccnc12`, the growth was 63.3% in [1]; 84.4% in experiment [2]; 67.1% in [3]; 98.3% in experiment [4]; 90.8% in experiment [5]; 92.8% in experiment [6]. The growth is 78.5% in [7]; 87.7% in experiment [8]; 83% in experiment [9]; 101% in experiment [10]; 95.4% in experiment [12]; 90.5% in experiment [20]. For the same molecule, the growth was 85.5% in experiment [13]; 111% in [14]; 90.7% in [15]; 88.7% in [16]; 9.59% (active) in [18]; 87.1% in [19].
Regarding `C[C@@H]1C[C@H]2C(=O)O[C@@H](C)C(NC(=O)[C@H](Cc3cc(F)cc(F)c3)NC(=O)Nc3ccc(C4CC4)cc3F)C(=O)N3CCC[C@H]3C(=O)N3CCCC[C@H]3C(=O)N[C@@H](CO)C(=O)N2C1` (some centres not stated), the growth is 14.1% in experiment [1]; 25.4% in [2]; 31.5% in experiment [3]; 27.9% in experiment [4]; 29.8% in experiment [5]; 11.5% in [6]. For the same molecule, the growth was -15.9% (active) in [7]; 21.3% in experiment [8]; 30.4% in experiment [9]; 41.1% in [10]; 30.2% in [12]; 18.7% in [20]. Moreover, the growth in experiment [13] was 25.8%; in experiment [14], 52.6%; in [15], 28.6%; in experiment [16] it was 18.6%; in experiment [18], 31.2%; in [19] it was 39.7%.
Consider `O=C1CCCc2nc(Nc3ccc(S(=O)(=O)Nc4ccc([N+](=O)[O-])cc4)cc3)ncc21`, for which the growth in experiment [1] was 103%; in [2], 118%; in experiment [3], 92.6%; in experiment [4], 96.2%; in experiment [5] it was 103%; in experiment [6], 105%. The growth in experiment [7] is 104%; in experiment [8], 90.3%; in experiment [9], 97.1%; in experiment [11], 111%; in experiment [12], 100%; in [20] it was 96.2%. Also, the growth in experiment [13] is 87.1%; in experiment [14] it was 105%; in [15], 104%; in experiment [16] it was 89.9%; in [17], 94.7%; in experiment [18], 99.8%.
As to `Cc1ccc(NC(=O)N[C@@H](Cc2cc(F)cc(F)c2)C(=O)NC2C(=O)N3C[C@H](O)C[C@H]3C(=O)N3CCCC[C@H]3C(=O)N[C@@H](CO)C(=O)N3C[C@H](C)C[C@H]3C(=O)O[C@H]2C)c(F)c1` (some centres not stated), the growth in [1] is 106%; in experiment [2] it was 42.8%; in [3], 27.4%; in [4], 27.1%; in [5] it was 29.3%; in experiment [6], 20%. For the same molecule, the growth was 21.5% in experiment [7]; 30.9% in experiment [8]; 28.1% in [9]; 47.4% in [10]; 40.7% in experiment [12]; 22% in experiment [20]. Further, the growth in experiment [13] is 90.7%; in [14] it was 107%; in [15], 107%; in [16], 82.9%; in experiment [18], 35.1%; in experiment [19] it was 54.5%.
